Source: PubChem BioAssay (EPA / NIEHS)
Activity calls are given as the source filed them. How the source made its calls: active means hit-call score of the fitted dose curve at least 0.9, where 1 is the maximum; inactive means score below 0.9.

Assays:
[1] = ATG_E_Box_CIS: Attagene CIS-FACTORIAL HepG2 Assay for human Enhancer Box (E-box) (AID 2282936); details: HepG2 E-box cis-reporter transcription, actives raise or lower the signal
Method in brief: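 First, HepG2 cells receive multiple cis-regulated reporter constructs by transient transfection. Next, chemicals are applied for 24 h. Finally, reporter mRNA is quantified via RT-PCR and capillary electrophoresis, with DMSO as baseline.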

[2] = ATG_M_61_CIS: Attagene CIS-FACTORIAL HepG2 Assay for M61 Transcription Factor (Internal Marker) (AID 2282937); details: HepG2 Attagene CIS-FACTORIAL M61 internal marker reporter; actives raise or lower the signal
Method in brief: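 Fluorescence from labelled cDNA fragments, separated by capillary electrophoresis, quantifies reporter induction. HepG2 cells bearing transiently transfected cis-promoter MRTUs were incubated with test chemical for 24 h; DMSO defined baseline for gain/loss fitting.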

[3] = ATG_EGR_CIS: Attagene CIS-FACTORIAL HepG2 Assay for human Early Growth Response 1 (EGR1) (AID 2282938); details: HepG2 Attagene CIS-FACTORIAL EGR reporter mRNA; actives raise or lower the signal
Method in brief: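 Cell-based multiplex transcription assay: HepG2 carrying transfected cis-element reporter units, 24 h chemical treatment. Fluorescence from capillary electrophoresis of RT-PCR products gives mRNA levels; fitting is bidirectional relative to DMSO.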

[4] = ATG_M_19_CIS: Attagene CIS-FACTORIAL HepG2 Assay for M19 Transcription Factor (Internal Marker) (AID 2282939); details: HepG2 Attagene CIS-FACTORIAL M19 internal marker reporter; actives raise or lower the signal
Method in brief: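 Chemical-treated HepG2 (24 h) with MRTU constructs; reporter transcripts detected by fluorescent RT-PCR fragment analysis on capillary electrophoresis. Internal background marker, DMSO as baseline.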

[5] = ATG_ERE_CIS: Attagene CIS-FACTORIAL HepG2 Assay for Estrogen Response Element (ERE) (AID 2282940); details: HepG2 ERE cis-reporter, Attagene RNA transcript; actives raise or lower the signal
Method in brief: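 Human liver cells (HepG2) bearing transiently transfected, promoter-regulated reporter units were exposed 24 h. Reporter mRNA induction was detected by capillary electrophoresis of labelled RT-PCR products and fitted bidirectionally to DMSO.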

[6] = ATG_Ets_CIS: Attagene CIS-FACTORIAL HepG2 Assay for human Erythroblast Transformation Specific (ETS) (AID 2282941); details: HepG2 ETS cis-reporter transcription, actives raise or lower the signal
Method in brief: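 After transient cis-reporter transfection, HepG2 cells receive test chemical for 24 h. Reporter mRNA levels, measured by RT-PCR and capillary electrophoresis fluorescence, are analysed bidirectionally relative to the DMSO baseline.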

[7] = target: Hepatocyte nuclear factor 3-beta (Homo sapiens) (UniProt Q9Y261); experiment: ATG_FoxA2_CIS: Attagene CIS-FACTORIAL HepG2 Assay for human Forkhead box A2 (FOXA2) (AID 2282942); details: HepG2 cis-reporter transcription factor activity, 24 h; actives raise or lower the signal
Method in brief: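 In transiently transfected human HepG2 cells, promoter-driven reporter mRNA levels after 24 h chemical exposure are determined via RT-PCR with capillary electrophoresis. DMSO serves as baseline for bidirectional fitting.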

[8] = ATG_FoxO_CIS: Attagene CIS-FACTORIAL HepG2 Assay for human Forkhead box O (FoxO) (AID 2282943); details: HepG2 Attagene cis-reporter, FoxO element, mRNA; actives raise or lower the signal
Method in brief: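 HepG2 cells transiently transfected with cis-element-driven reporter units report endogenous FoxO activity. After 24 h chemical exposure, reporter mRNA quantified by RT-PCR, fluorescent labeling, HpaI digestion and capillary electrophoresis; bidirectional fit versus DMSO.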

[9] = ATG_GATA_CIS: Attagene CIS-FACTORIAL HepG2 Assay for human GATA Binding Protein (AID 2282944); details: HepG2 GATA cis-element reporter, Attagene multiplex mRNA; actives raise or lower the signal
Method in brief: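 Transfected cis-reporter HepG2 cells were treated with chemicals for 24 hours. Total RNA was then converted to cDNA, amplified with reporter-specific primers and analysed by fluorescent capillary electrophoresis, using DMSO-treated wells as baseline.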

[10] = ATG_GLI_CIS: Attagene CIS-FACTORIAL HepG2 Assay for human Zinc Finger Protein GLI1 (AID 2282945); details: HepG2, Attagene cis-factorial reporter mRNA, GLI element; actives raise or lower the signal
Method in brief: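 Transiently transfected HepG2 cells report endogenous transcription factor activity via cis-element-driven reporter units. After 24 h compound exposure, reporter mRNA was measured by RT-PCR with capillary electrophoresis; bidirectional fitting against DMSO baseline.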

[11] = ATG_GRE_CIS: Attagene CIS-FACTORIAL HepG2 Assay for human Glucocorticoid Response Elements (GRE) (AID 2282947); details: HepG2 GRE cis-reporter, Attagene multiplex mRNA; actives raise or lower the signal
Method in brief: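 Endogenous transcription factor activity is read through cis-element reporter constructs transiently transfected into HepG2 cells. After 24 h treatment, labelled RT-PCR products are resolved by capillary electrophoresis; DMSO sets baseline for bidirectional curve fitting.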

[12] = ATG_ISRE_CIS: Attagene CIS-FACTORIAL HepG2 Assay for human Interferon Regulatory Factor 1 (IRF1) binding to an Interferon-Stimulated Response Element (ISRE) (AID 2282948); details: HepG2 ISRE cis-reporter (Attagene), mRNA transcription readout; actives raise or lower the signal
Method in brief: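 Quantitation relies on labelled RT-PCR fragments separated by capillary electrophoresis. Human HepG2 cells bearing cis-promoter reporter constructs were treated 24 h; DMSO served as baseline for bidirectional fitting.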

[13] = ATG_M_32_CIS: Attagene CIS-FACTORIAL HepG2 Assay for M32 Transcription Factor (Internal Marker) (AID 2282949); details: HepG2 Attagene cis-factorial M32 reporter, mRNA; actives raise or lower the signal;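 further: background control marker of the multiplexed CIS panel rather than a real target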
Method in brief: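 Following 24 h chemical exposure of HepG2 cells transiently expressing cis-promoter reporter constructs, reporter transcript levels were determined by RT-PCR with fluorescent labelling and capillary electrophoresis, then fitted bidirectionally against DMSO.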

[14] = ATG_M_06_CIS: Attagene CIS-FACTORIAL HepG2 Assay for M06 Transcription Factor (Internal Marker) (AID 2282950); details: HepG2 Attagene CIS-FACTORIAL M06 internal marker reporter; actives raise or lower the signal
Method in brief: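 Cells (HepG2, transiently carrying cis-driven reporter units) receive chemical for 24 h before RNA isolation. Reporter cDNA is PCR-amplified, FAM-labelled by primer extension, HpaI-digested and sized on a capillary analyser.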

[15] = target: Hypoxia-inducible factor 1-alpha (Homo sapiens) (UniProt Q16665); experiment: ATG_HIF1a_CIS: Attagene CIS-FACTORIAL HepG2 Assay for human Hypoxia Inducible Factor 1 (HIF1A) (AID 2282951); details: HepG2 Attagene cis-factorial HIF1a reporter transcription; actives raise or lower the signal
Method in brief: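 In this multiplexed cell assay, HepG2 cells bearing transfected cis reporters are dosed for 24 h and reporter mRNA is read by RT-PCR plus capillary electrophoresis; signal increases and decreases are both scored against DMSO.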

[16] = target: Hepatocyte nuclear factor 6 (Homo sapiens) (UniProt Q9UBC0); experiment: ATG_HNF6_CIS: Attagene CIS-FACTORIAL HepG2 Assay for human Hepatocyte Nuclear Factor 6 (HNF6) (AID 2282952); details: HepG2 Attagene cis-factorial HNF6 reporter transcription; actives raise or lower the signal
Method in brief: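 Cells are HepG2 carrying transiently transfected cis-promoter reporter units. Treatment lasts 24 h, after which reporter transcripts are reverse-transcribed, amplified, FAM-labelled and sized by capillary electrophoresis. DMSO serves as baseline.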

[17] = ATG_MRE_CIS: Attagene CIS-FACTORIAL HepG2 Assay for human Metal Responsive Element (MRE) (AID 2282954); details: HepG2 MRE cis-reporter transcription, Attagene multiplex; actives raise or lower the signal
Method in brief: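 Fluorescent reporter fragments separated by capillary electrophoresis give mRNA induction for the MRE unit after 24 h treatment of transfected HepG2 cells. Endogenous transcription-factor activity is read; DMSO serves as negative control and baseline.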

[18] = target: Bile acid receptor (Homo sapiens) (UniProt Q96RI1); experiment: ATG_IR1_CIS: Attagene CIS-FACTORIAL HepG2 Assay for human Nuclear Receptor Subfamily 1 Group H Member 4 (NR1H4), IR1 submotif (AID 2282946); details: IR1 reporter transcription, actives raise or lower the signal
Method in brief: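 HepG2 cells transiently transfected with multiple cis-promoter-driven reporter units to measure endogenous transcription factor activity; 24 h exposure. Reporter mRNA read by RT-PCR, FAM labelling, HpaI digestion and capillary electrophoresis. Bidirectional fit versus DMSO.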

[19] = ATG_PBREM_CIS: Attagene CIS-FACTORIAL HepG2 Assay for human Phenobarbital-responsive Enhancer Module (PBREM) (AID 2282955); details: HepG2 PBREM cis-reporter, Attagene multiplexed transcription; actives raise or lower the signal
Method in brief: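 After a 24 h incubation with test chemical, transfected HepG2 cells yield total RNA; reporter-specific RT-PCR products are fluorescently labelled, HpaI-digested and resolved by capillary electrophoresis against ROX size standards.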

[20] = target: Heat shock factor protein 1 (Homo sapiens) (UniProt Q00613); experiment: ATG_HSE_CIS: Attagene CIS-FACTORIAL HepG2 Assay for human Heat Shock Transcription Factor 1 (HSE) (AID 2282953); details: HepG2 HSE cis-reporter, Attagene RNA transcription; actives raise or lower the signal
Method in brief: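 Liver-derived HepG2 cells carry transiently introduced multiple reporter units governed by cis promoters. Reporter RNA measured 24 h post-dose through reverse transcription, PCR amplification, fluorescent labelling and capillary electrophoresis, normalised to DMSO.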

Measured: outcome

Chain of Bile acid receptor (Homo sapiens) (Q96RI1 whole entry, looked up): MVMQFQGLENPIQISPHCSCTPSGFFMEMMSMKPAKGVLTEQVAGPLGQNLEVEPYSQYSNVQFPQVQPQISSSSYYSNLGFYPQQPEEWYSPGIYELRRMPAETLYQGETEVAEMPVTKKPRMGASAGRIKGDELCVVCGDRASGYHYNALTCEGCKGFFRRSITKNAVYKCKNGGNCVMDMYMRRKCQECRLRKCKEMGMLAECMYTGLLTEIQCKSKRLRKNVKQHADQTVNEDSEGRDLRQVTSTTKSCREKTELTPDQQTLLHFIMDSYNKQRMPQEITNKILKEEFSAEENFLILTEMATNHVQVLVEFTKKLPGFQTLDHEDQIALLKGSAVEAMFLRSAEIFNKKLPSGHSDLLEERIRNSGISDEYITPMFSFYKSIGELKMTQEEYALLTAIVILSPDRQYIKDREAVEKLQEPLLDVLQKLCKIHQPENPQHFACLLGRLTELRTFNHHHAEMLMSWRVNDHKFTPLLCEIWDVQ
Chain of Hepatocyte nuclear factor 6 (Homo sapiens) (Q9UBC0 whole entry, looked up): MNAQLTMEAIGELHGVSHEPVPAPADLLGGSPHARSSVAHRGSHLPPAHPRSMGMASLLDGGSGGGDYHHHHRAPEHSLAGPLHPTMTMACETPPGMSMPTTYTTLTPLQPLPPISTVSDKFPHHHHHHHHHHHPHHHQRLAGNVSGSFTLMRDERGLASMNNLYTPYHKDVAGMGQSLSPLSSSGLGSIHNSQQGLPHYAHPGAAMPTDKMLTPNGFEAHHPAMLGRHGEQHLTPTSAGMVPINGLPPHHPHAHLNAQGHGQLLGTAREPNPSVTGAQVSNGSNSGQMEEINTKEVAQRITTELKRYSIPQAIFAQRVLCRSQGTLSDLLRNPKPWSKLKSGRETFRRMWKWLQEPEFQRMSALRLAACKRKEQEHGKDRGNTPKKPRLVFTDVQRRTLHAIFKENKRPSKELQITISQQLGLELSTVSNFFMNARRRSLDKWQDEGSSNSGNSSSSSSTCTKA
Chain of Hepatocyte nuclear factor 3-beta (Homo sapiens) (Q9Y261 whole entry, looked up): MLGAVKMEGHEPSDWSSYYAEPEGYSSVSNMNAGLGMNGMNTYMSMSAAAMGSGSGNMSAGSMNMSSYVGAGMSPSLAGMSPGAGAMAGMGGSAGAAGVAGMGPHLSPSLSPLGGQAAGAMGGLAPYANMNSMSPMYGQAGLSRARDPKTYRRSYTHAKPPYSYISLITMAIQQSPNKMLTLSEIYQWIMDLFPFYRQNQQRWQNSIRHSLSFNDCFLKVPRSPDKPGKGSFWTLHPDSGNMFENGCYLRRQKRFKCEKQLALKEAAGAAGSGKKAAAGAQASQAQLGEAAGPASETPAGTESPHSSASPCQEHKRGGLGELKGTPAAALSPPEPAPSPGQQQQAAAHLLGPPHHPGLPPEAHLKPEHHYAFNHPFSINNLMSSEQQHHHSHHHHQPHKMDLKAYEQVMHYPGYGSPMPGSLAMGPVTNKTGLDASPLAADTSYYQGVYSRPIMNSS
Chain of Hypoxia-inducible factor 1-alpha (Homo sapiens) (Q16665 whole entry, looked up): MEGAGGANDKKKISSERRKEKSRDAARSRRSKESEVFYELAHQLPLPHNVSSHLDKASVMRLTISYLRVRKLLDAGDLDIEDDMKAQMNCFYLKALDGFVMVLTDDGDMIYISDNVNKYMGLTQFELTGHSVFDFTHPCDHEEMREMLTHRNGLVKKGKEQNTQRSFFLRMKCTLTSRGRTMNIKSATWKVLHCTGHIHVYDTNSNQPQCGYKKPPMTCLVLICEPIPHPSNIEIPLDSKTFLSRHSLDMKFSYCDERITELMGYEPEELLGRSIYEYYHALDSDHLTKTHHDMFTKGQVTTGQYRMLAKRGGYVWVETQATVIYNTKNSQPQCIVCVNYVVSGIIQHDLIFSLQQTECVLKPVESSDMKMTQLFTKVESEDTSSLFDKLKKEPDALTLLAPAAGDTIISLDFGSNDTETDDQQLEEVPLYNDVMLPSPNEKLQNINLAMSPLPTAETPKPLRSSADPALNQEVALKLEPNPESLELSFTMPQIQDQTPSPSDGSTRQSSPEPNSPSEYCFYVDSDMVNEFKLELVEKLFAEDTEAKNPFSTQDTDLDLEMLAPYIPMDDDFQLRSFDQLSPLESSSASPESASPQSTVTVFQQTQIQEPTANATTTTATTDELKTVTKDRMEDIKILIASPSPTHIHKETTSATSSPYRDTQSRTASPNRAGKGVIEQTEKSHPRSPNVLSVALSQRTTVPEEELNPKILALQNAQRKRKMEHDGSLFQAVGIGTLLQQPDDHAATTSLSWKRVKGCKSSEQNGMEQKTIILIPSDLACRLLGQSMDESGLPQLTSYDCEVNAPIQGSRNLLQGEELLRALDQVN
Chain of Heat shock factor protein 1 (Homo sapiens) (Q00613 whole entry, looked up): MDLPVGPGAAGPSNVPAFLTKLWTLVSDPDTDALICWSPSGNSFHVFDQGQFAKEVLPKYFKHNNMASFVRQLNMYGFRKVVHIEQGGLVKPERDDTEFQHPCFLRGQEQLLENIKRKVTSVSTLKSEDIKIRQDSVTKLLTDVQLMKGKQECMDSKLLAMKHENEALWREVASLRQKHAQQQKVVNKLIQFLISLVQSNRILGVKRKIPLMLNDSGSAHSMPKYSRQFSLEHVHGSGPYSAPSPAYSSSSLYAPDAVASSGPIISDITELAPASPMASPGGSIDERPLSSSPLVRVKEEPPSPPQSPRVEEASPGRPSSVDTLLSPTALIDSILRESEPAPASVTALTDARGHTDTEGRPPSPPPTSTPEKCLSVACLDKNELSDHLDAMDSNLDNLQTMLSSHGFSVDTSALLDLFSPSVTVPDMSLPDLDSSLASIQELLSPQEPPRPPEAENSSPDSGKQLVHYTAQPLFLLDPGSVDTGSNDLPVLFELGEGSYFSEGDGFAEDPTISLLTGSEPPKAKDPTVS

OCCNCCO
inactive: [1] | [2] | [3] | [4] | [5] | [6] | [7] | [8] | [9] | [10] | [11] | [12] | [13] | [14] | [15] | [16] | [17]

OC[C@H]1O[C@@](CO)(O[C@H]2O[C@H](CO)[C@@H](O)[C@H](O)[C@H]2O)[C@@H](O)[C@@H]1O
inactive: [1] | [2] | [3] | [4] | [5] | [6] | [7] | [8] | [9] | [10] | [18] | [12] | [13] | [14] | [15] | [16] | [17] | [19]

O=S1(=O)CCCO1
inactive: [1] | [2] | [3] | [4] | [5] | [6] | [7] | [8] | [9] | [10] | [11] | [12] | [13] | [14] | [15] | [16] | [17] | [19]

CCCc1ccccc1
inactive: [1] | [2] | [3] | [4] | [5] | [6] | [7] | [8] | [9] | [10] | [11] | [12] | [13] | [14] | [16] | [20] | [17] | [19]

CCOc1ccc2[nH]cc(C(=O)NCc3ccccc3)c(=O)c2n1
inactive: [1] | [2] | [3] | [4] | [5] | [6] | [7] | [8] | [9] | [10] | [18] | [12] | [13] | [14] | [15] | [16] | [20] | [17] | [19]

Cc1ncc([C@@H](CCCCCCc2ccc3c(n2)NCCC3)CC(=O)O)cn1
inactive: [1] | [2] | [3] | [4] | [5] | [6] | [7] | [8] | [9] | [10] | [18] | [12] | [13] | [14] | [15] | [16] | [17]

OCc1ccccc1
inactive: [1] | [2] | [3] | [4] | [5] | [6] | [7] | [8] | [9] | [10] | [11] | [12] | [13] | [14] | [15] | [16] | [17] | [19]
